This passage reports outcome and AC50 results from PubChem BioAssay (EPA / NIEHS).

Inconclusive results are not listed. Activity calls are given as the source filed them. The calls were made as follows, unless noted: active = hit-call score of the fitted dose curve at least 0.9, where 1 is the maximum; inactive = score below 0.9.

Experiment [1] is described as follows: ATG_NFI_CIS: Attagene CIS-FACTORIAL HepG2 Assay for human Nuclear Factor I (NFI) (AID 2282989). The settings on record: HepG2 cis-regulatory reporter, NFI response element transcription; actives raise or lower the signal. The procedure, abridged: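 Endogenous TF activity in HepG2 cells transiently transfected with cis-element-driven multiplexed reporter units, read 24 h after dosing. Reporter mRNA quantified by RT-PCR, 6-FAM labelling, HpaI digestion and capillary electrophoresis; bidirectional fit versus DMSO.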

Experiment [2] addresses Myc proto-oncogene protein (Homo sapiens) (UniProt P01106). In words: ATG_Myc_CIS: Attagene CIS-FACTORIAL HepG2 Assay for human Myelocytomatosis (Myc) Proto-Oncogene Transcription Factor (AID 2282990). The settings on record: HepG2, Attagene cis-reporter transcription factor activity; actives raise or lower the signal. The procedure, abridged:
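Read-out: fluorescent reporter mRNA fragments resolved by capillary electrophoresis after RT-PCR. Human HepG2 liver cells carried transfected cis-element reporter units and were dosed for 24 h. Gain or loss of signal fitted relative to DMSO baseline.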

The nature of experiment [3]: ATG_NF_kB_CIS: Attagene CIS-FACTORIAL HepG2 Assay for human Nuclear Factor Kappa B (NF-kB) (AID 2282991). The settings on record: HepG2 Attagene cis-factorial NF-kB reporter mRNA; actives raise or lower the signal. The procedure, abridged: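 After 24 h compound incubation, transfected HepG2 cells yield total RNA; reporter cDNA is PCR-amplified, end-labelled with 6-FAM, HpaI-digested and analysed on a genetic analyser. Endogenous factor activity, DMSO-referenced bidirectional fit.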

Experiment [4] is described as follows: ATG_NRF2_ARE_CIS: Attagene CIS-FACTORIAL HepG2 Assay for human Nuclear Factor Erythroid 2 Related Factor 2 (NFR2) response to Antioxidant Response Elements (ARE) (AID 2282992).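 As to AC50: reporter mRNA level measured by RT-PCR and capillary electrophoresis fluorescence.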 The settings on record: HepG2 Attagene ARE/NRF2 reporter, transcription factor activity; actives raise or lower the signal. The method, boiled down:
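Fluorescence intensity of reporter-specific cDNA fragments, separated by capillary electrophoresis, reflects mRNA induction in transfected HepG2 cells at 24 h. Activity is fitted bidirectionally, DMSO serving as baseline.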

The nature of experiment [5]: ATG_Oct_MLP_CIS: Attagene CIS-FACTORIAL HepG2 Assay for human Octamer-Binding Transcription Factor (Oct) (AID 2282993). The settings on record: HepG2 Attagene cis-factorial Oct reporter, mRNA; actives raise or lower the signal. The procedure, abridged: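 HepG2 cells transiently transfected with cis-element-driven reporter transcription units (endogenous TF activity); 24 h compound exposure. Reporter mRNA quantified by RT-PCR, 6-FAM labelling, HpaI digestion and capillary electrophoresis; bidirectional fit versus DMSO baseline.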

A short description of experiment [6]: BSK_3C_uPAR: BioMAP Diversity Plus: 3C Assay for Urokinase-type plasminogen activator receptor (uPAR) Biomarker Activity (AID 2282998). The settings on record: BioMAP 3C HUVEC, uPAR biomarker ELISA; actives raise or lower the signal. The method, boiled down: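 Primary human umbilical vein endothelial cells, 3C system; surface uPAR measured by ELISA 24 h after dosing. Cytotoxicity via SRB total protein in parallel cultures; bidirectional fit against DMSO.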
On the technique in general: An ELISA detects its analyte on a solid surface through an enzyme-linked reagent.

Experiment [7] is described as follows: BSK_3C_VCAM1: BioMAP Diversity Plus: 3C Assay for Vascular cell adhesion molecule 1 (VCAM1) Biomarker Activity (AID 2282999). The settings on record: BioMAP 3C HUVEC, VCAM1 ELISA, cytokine-stimulated; actives raise or lower the signal. The procedure, abridged:
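HUVEC primary cells, 24 h compound exposure; VCAM-1 by ELISA; gain/loss of signal fitted bidirectionally vs DMSO baseline.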

Experiment [8] is described as follows: BSK_4H_Eotaxin3: BioMAP Diversity Plus: 4H Assay for Eotaxin 3 Biomarker Activity (AID 2283000).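 Also: CCL26 protein level quantified by ELISA in parallel with SRB cytotoxicity check.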 The settings on record: primary human endothelial cells (HUVEC); actives raise or lower the signal. The procedure, abridged: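 HUVEC, 24 h post-dose, ELISA for Eotaxin-3/CCL26. Gain or loss of signal fitted bidirectionally vs DMSO baseline.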
Experiment [9] deals with human Peroxisome Proliferator-activated Receptor alpha (PPARa), PPARA (gene 5465) (UniProt Q07869). In words: ATG_PPARa_TRANS: Attagene TRANS-FACTORIAL HepG2 Assay for human Peroxisome Proliferator-activated Receptor alpha (PPARa) (AID 2283001; active = hit-call score of the fitted dose curve at least 0.9, where 1 is the maximum;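 as to AC50: potency for gain of reporter signal over DMSO so agonist or activator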). The method, boiled down: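 HepG2, transient MRTU transfection, 24 h treatment. RT-PCR → FAM labelling → capillary electrophoresis. Fit vs DMSO, positive direction.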

Experiment [10] has as its target Nuclear receptor subfamily 1 group I member 2 (Homo sapiens) (UniProt O75469). Nature of the experiment: ATG_PXR_TRANS: Attagene TRANS-FACTORIAL HepG2 Assay for human Pregnane X Receptor (PXR) (AID 2283008; active = hit-call score of the fitted dose curve at least 0.9, where 1 is the maximum). The method, boiled down: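 Transient HepG2 transfectants carrying multiplexed reporter transcription units; PXR activity read through a Gal4 chimera. 24 h exposure. RT-PCR/CE fluorescence; upward curve fit referenced to DMSO.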

Experiment [11] concerns the target Cellular tumor antigen p53 (Homo sapiens) (UniProt P04637). Nature of the experiment: ATG_p53_CIS: Attagene CIS-FACTORIAL HepG2 Assay for human p53 Transcription Factor (AID 2282994). The settings on record: HepG2 p53 cis-element reporter, Attagene mRNA; actives raise or lower the signal. The method, boiled down:
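Transiently transfected HepG2 (multiple cis reporter transcription units); exposure 24 h; reporter RNA via RT-PCR, 6-FAM extension, 2 h HpaI digest at 37 C, CE detection; DMSO baseline.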

The nature of experiment [12]: BSK_3C_TissueFactor: BioMAP Diversity Plus: 3C Assay for Tissue Factor Biomarker Activity (AID 2282997). The settings on record: BioMAP 3C HUVEC, tissue factor biomarker readout; actives raise or lower the signal. The method, boiled down: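 Readout: Tissue Factor ELISA. Cells: human primary umbilical vein endothelium. Time: 24 h after dosing. Analysis: bidirectional fit, DMSO baseline.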

Experiment [13] deals with human Peroxisome Proliferator-activated Receptor delta (PPARd), PPARD (gene 5467) (UniProt Q03181). Nature of the experiment: ATG_PPARd_TRANS: Attagene TRANS-FACTORIAL HepG2 Assay for human Peroxisome Proliferator-activated Receptor delta (PPARd) (AID 2283002; active = hit-call score of the fitted dose curve at least 0.9, where 1 is the maximum). The method, boiled down:
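Read-out: reporter mRNA induction, quantified by fluorescent RT-PCR products resolved by capillary electrophoresis. Human HepG2 liver cells carried transiently transfected Gal4-UAS reporter constructs with chimeric NR-Gal4 fusions. Cells were dosed for 24 h; DMSO served as baseline.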

Read-out in experiment [14]: Intercellular Adhesion Molecule 1 (ICAM1), ICAM1 (gene 3383)
In words: BSK_3C_ICAM1: BioMAP Diversity Plus: 3C Assay for Intercellular Adhesion Molecule 1 (ICAM1) Biomarker Activity (AID 2283003). The settings on record: primary human endothelial cells (HUVEC); actives raise or lower the signal. The procedure, abridged:
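Chemicals are dosed onto primary human umbilical vein endothelium (3C system). After 24 h, ICAM-1 is measured by ELISA, and responses are fitted bidirectionally relative to DMSO.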

Experiment [15] has as its target Peroxisome proliferator-activated receptor gamma (Homo sapiens) (UniProt P37231). In words: ATG_PPARg_TRANS: Attagene TRANS-FACTORIAL HepG2 Assay for human Peroxisome Proliferator-activated Receptor-gamma (PPARg) (AID 2283007; active = hit-call score of the fitted dose curve at least 0.9, where 1 is the maximum). The procedure, abridged: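 Liver-derived HepG2 cells expressing an exogenous NR-Gal4 chimera alongside GAL4-UAS reporter genes; 24 h exposure. Fluorescence of reporter RT-PCR products, separated by capillary electrophoresis, gives mRNA induction relative to DMSO.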

Experiment [16] deals with human Retinoic Acid Receptor beta (RARb), RARB (gene 5915) (UniProt P10826). Nature of the experiment: ATG_RARb_TRANS: Attagene TRANS-FACTORIAL HepG2 Assay for human Retinoic Acid Receptor beta (AID 2283004; active = hit-call score of the fitted dose curve at least 0.9, where 1 is the maximum). The procedure, abridged:
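HepG2 cells transiently transfected with multiplexed GAL4-UAS reporter units expressing chimeric NR–Gal4 fusions; 24 h compound exposure. Reporter mRNA quantified by RT-PCR, 6-FAM labelling, HpaI digestion and capillary electrophoresis; gain-of-signal fitted against DMSO baseline.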

Experiment [17] in a line: BSK_3C_Proliferation: Cell Proliferation Assessment in the BioMAP Diversity Plus: 3C Assay (AID 2283006). The settings on record: primary human endothelial cells (HUVEC). The method, boiled down: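 Cells (human umbilical vein endothelial, sub-confluent) receive test chemical; after 48 h they are fixed in 10% trichloroacetic acid, stained with 0.1% SRB and read at 560 nm. Activity is referenced to DMSO, fitting increases and decreases.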

Experiment [18] concerns the target Retinoic acid receptor alpha (Homo sapiens) (UniProt P10276). Nature of the experiment: ATG_RARa_TRANS: Attagene TRANS-FACTORIAL HepG2 Assay for human Retinoic Acid Receptor alpha (RARa) (AID 2283005; active = hit-call score of the fitted dose curve at least 0.9, where 1 is the maximum). The procedure, abridged: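 HepG2 transiently transfected with multiplex GAL4-UAS reporter units including a human RARa–GAL4 chimera; 24 h compound exposure. Reporter mRNA quantified by RT-PCR, 6-FAM labeling and capillary electrophoresis; gain of signal versus DMSO.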

For experiment [19], the target named is human Retinoic Acid Receptor gamma (RARg), RARG (gene 5916) (UniProt P13631). In words: ATG_RARg_TRANS: Attagene TRANS-FACTORIAL HepG2 Assay for human Retinoic Acid Receptor gamma (RARg) (AID 2283009; active = hit-call score of the fitted dose curve at least 0.9, where 1 is the maximum). The procedure, abridged: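 TRANS format measured activity of exogenous NR-GAL4 fusion (RARg) in transfected HepG2 liver cells after 24 h dosing. Induced reporter RNA was detected by RT-PCR/capillary electrophoresis fluorescence, analysed in the positive direction against DMSO.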
human Retinoic Acid Receptor gamma (RARg), RARG (gene 5916), sequence (P13631 whole entry, looked up, the tested form may be a part): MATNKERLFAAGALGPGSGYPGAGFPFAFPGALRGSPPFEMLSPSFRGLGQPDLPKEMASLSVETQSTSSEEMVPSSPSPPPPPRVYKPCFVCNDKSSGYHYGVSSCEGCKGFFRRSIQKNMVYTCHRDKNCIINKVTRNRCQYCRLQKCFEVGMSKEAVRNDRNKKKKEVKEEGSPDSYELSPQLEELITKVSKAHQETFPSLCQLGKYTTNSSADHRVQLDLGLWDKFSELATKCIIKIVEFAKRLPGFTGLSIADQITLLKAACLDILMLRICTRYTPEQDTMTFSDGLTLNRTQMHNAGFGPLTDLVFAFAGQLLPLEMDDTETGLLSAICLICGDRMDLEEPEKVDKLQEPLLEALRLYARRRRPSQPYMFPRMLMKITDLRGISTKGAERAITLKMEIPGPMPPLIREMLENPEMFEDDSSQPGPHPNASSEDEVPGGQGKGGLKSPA

Peroxisome proliferator-activated receptor gamma (Homo sapiens), sequence (P37231 whole entry, looked up, the tested form may be a part): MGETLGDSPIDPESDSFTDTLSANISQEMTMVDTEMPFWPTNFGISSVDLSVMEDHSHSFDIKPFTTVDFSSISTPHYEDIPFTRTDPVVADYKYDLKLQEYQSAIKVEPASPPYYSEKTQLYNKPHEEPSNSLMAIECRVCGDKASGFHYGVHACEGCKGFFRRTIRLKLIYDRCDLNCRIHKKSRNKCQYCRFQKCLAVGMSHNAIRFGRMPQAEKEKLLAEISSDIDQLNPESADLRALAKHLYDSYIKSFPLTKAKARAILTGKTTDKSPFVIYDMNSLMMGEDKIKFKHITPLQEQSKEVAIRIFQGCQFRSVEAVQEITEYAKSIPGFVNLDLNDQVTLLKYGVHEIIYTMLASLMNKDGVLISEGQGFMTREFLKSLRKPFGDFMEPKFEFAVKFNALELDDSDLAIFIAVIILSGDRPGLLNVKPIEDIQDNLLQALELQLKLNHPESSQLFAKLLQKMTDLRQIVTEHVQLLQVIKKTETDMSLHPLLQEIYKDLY
human Peroxisome Proliferator-activated Receptor delta (PPARd), PPARD (gene 5467), sequence (Q03181 whole entry, looked up, the tested form may be a part): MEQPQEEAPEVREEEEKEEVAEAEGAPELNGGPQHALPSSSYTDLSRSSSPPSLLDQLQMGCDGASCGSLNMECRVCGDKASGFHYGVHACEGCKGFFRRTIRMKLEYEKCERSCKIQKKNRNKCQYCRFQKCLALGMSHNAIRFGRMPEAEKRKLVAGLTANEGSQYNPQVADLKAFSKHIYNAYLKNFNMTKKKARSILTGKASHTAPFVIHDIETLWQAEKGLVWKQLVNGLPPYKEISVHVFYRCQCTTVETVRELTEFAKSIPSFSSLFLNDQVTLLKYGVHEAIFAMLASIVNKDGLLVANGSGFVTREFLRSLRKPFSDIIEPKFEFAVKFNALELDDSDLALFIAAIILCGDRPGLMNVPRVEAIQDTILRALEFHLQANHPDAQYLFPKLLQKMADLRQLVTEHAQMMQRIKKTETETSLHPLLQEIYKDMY
Retinoic acid receptor alpha (Homo sapiens), sequence (P10276 whole entry, looked up, the tested form may be a part): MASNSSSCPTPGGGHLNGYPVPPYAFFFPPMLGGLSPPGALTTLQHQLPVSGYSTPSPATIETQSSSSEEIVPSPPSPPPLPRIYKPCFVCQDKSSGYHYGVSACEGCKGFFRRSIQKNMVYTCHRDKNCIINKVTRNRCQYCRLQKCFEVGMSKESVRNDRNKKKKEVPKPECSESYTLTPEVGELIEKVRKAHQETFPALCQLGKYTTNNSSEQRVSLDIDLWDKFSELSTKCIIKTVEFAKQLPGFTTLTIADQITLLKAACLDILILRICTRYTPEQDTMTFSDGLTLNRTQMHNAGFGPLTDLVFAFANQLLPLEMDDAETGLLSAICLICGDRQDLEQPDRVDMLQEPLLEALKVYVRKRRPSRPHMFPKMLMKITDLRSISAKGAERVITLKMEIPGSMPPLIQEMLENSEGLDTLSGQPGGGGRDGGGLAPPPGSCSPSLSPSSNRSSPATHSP
Nuclear receptor subfamily 1 group I member 2 (Homo sapiens), sequence (O75469 whole entry, looked up, the tested form may be a part): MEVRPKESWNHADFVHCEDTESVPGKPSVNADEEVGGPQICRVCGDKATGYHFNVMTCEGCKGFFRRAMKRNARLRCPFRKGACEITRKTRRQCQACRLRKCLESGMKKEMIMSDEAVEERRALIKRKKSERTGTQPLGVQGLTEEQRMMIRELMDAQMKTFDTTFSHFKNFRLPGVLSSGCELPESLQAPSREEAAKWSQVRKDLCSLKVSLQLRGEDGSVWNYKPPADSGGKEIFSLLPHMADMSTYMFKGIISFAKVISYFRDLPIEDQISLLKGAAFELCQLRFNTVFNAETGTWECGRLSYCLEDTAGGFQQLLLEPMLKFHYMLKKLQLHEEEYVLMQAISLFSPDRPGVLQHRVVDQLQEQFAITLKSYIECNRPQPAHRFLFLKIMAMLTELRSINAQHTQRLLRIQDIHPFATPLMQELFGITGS
human Retinoic Acid Receptor beta (RARb), RARB (gene 5915), sequence (P10826 whole entry, looked up, the tested form may be a part): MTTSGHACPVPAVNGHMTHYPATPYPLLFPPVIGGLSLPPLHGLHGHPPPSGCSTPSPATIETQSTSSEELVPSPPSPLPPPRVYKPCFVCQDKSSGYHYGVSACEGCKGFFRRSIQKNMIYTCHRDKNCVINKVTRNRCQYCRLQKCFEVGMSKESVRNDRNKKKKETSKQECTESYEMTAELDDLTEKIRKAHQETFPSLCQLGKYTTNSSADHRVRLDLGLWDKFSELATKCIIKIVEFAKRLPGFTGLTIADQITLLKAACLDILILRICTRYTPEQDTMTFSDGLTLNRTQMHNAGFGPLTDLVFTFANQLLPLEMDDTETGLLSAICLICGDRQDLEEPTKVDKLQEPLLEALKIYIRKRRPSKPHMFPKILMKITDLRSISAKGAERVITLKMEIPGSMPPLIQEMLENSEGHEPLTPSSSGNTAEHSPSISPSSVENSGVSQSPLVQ
Cellular tumor antigen p53 (Homo sapiens), sequence (P04637 whole entry, looked up): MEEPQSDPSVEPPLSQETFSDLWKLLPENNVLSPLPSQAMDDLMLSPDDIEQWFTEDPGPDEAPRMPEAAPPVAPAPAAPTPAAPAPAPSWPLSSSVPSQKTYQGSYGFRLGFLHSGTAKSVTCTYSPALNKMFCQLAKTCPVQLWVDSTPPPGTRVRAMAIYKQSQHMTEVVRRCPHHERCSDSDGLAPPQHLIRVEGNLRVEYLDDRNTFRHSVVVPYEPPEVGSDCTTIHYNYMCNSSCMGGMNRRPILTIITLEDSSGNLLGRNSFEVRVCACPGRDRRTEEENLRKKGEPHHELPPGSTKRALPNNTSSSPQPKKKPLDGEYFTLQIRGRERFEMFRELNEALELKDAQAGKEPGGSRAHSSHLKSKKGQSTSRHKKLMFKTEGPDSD
human Peroxisome Proliferator-activated Receptor alpha (PPARa), PPARA (gene 5465), sequence (Q07869 whole entry, looked up): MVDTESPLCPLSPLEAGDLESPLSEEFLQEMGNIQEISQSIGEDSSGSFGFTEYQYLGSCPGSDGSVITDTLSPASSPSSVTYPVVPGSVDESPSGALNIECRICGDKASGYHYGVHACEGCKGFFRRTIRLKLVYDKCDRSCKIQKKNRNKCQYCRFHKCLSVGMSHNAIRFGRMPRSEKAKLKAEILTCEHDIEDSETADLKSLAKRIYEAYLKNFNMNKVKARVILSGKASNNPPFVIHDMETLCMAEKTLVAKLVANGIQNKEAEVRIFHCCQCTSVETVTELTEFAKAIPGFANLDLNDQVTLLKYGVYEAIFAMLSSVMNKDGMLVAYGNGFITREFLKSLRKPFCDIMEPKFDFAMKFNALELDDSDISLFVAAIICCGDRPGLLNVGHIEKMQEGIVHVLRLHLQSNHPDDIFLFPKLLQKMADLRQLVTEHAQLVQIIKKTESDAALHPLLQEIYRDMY
Myc proto-oncogene protein (Homo sapiens), sequence (P01106 whole entry, looked up, the tested form may be a part): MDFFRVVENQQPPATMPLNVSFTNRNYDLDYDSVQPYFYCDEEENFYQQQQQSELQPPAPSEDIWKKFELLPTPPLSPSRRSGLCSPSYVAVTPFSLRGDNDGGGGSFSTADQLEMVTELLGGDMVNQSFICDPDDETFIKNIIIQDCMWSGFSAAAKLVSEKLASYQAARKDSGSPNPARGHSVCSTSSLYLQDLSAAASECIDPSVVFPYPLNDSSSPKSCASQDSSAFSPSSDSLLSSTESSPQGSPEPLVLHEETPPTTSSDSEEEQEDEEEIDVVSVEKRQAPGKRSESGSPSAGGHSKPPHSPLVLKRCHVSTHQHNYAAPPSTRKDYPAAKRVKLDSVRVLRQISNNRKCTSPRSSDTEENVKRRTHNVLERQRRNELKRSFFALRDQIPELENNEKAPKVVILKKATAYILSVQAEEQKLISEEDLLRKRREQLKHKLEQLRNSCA

With `CS(C)(=O)=O`, the compound was called inactive in experiment [1], in [2], in [3], in experiment [5], in experiment [6] and in experiment [7]. The outcome in [8], in experiment [9] and in [10] was inactive. Besides, in experiment [4], the AC50 is 27.5 µM (active).

Consider `Oc1ccc(Nc2ccccc2)cc1`, for which the call in [2], in experiment [3], in experiment [11], in experiment [12], in [6] and in experiment [9] was inactive. Moreover, the compound was called inactive in experiment [13] and in [14]. The half-maximal activity concentration (AC50) in [4] is 43.9 µM (active); in experiment [7], 20 µM (active); in experiment [15] it was 23.4 µM (active); in experiment [10], 20.5 µM (active).

With `NC(=O)C(F)(F)C(F)(F)C(F)(F)C(F)(F)F`, the compound was classed as inactive in experiment [1], in experiment [2], in [3], in experiment [4], in experiment [5] and in [6]. Besides, the outcome in experiment [7], in experiment [9], in experiment [14], in experiment [16], in experiment [17] and in experiment [15] was inactive. Moreover, the compound was classed as inactive in experiment [10].

Consider `CCCCC(CC)COP(=O)(O)OCC(CC)CCCC` (stereo not given), for which the compound was classed as inactive in experiment [2], in experiment [5], in [6] and in experiment [7]. Besides, the half-maximal activity concentration (AC50) in [4] is 26.6 µM (active); in [9], 16.5 µM (active); in experiment [15], 7.51 µM (active); in experiment [10] it was 15.4 µM (active).

`Nc1ccc(Oc2cccc(Oc3ccc(N)cc3)c2)cc1`: the AC50 in [1] was 166 µM (active); in experiment [4], 26.5 µM (active); in experiment [15] it was 5.29 µM (active); in experiment [10] it was 22.1 µM (active). Besides, the call in [2], in [3] and in experiment [9] was inactive.

Take `O=C(O)C(F)(F)C(F)(F)F`: the compound was called inactive in experiment [1], in experiment [2], in [3], in experiment [4], in experiment [5] and in experiment [11]. Further, the result in [12], in experiment [6], in experiment [7], in experiment [8], in [9] and in experiment [13] was inactive. Besides, the outcome in experiment [18], in experiment [15] and in experiment [10] was inactive.

As for `O=C(O)C(F)(F)C(F)(F)C(F)(F)C(F)(F)C(F)(F)C(F)(F)C(F)(F)C(F)(F)C(F)(F)C(F)(F)C(F)(F)C(F)(F)F`, the compound was classed as inactive in experiment [2], in experiment [3], in [4], in experiment [5], in experiment [6] and in [7]. Also, the outcome in [9], in [13], in experiment [16], in [18], in [15] and in experiment [10] was inactive. In experiment [19], the compound was classed as inactive. The AC50 in [11] was 143 µM (active).

Regarding `C1COCCN1`, the outcome in experiment [2], in [4], in [11], in experiment [9], in experiment [13] and in experiment [16] was inactive. For the same compound, the call in [18] and in experiment [10] was inactive.

Turning to `O=S(=O)(OCCOC(F)(F)F)C(F)(F)F`, the result in experiment [2], in experiment [3], in experiment [4], in experiment [12], in experiment [6] and in [7] was inactive. Further, the call in [9], in experiment [13], in experiment [14], in experiment [16], in [15] and in experiment [10] was inactive. Also, the outcome in [19] was inactive.

By AC50 is commonly meant the concentration giving half of the maximal activity seen.
